Only some compounds are listed: those with a hit (about 1.7% of all), similar ones and a draw of the others.
PTPN22 act = increases human PTPN22 phosphatase activity; 96,000 tested, 0.11% active; recombinant LYP, DiFMUP fluorescence; 0 = plate median, 100 = signal doubled; activation, % at 2 µM; Q9Y2R2; AID 697;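 active means activation at 2 µM above a set limit, the mean plus 5 SD, cut at about 37% in these data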
Target sequence (Q9Y2R2 whole entry, looked up): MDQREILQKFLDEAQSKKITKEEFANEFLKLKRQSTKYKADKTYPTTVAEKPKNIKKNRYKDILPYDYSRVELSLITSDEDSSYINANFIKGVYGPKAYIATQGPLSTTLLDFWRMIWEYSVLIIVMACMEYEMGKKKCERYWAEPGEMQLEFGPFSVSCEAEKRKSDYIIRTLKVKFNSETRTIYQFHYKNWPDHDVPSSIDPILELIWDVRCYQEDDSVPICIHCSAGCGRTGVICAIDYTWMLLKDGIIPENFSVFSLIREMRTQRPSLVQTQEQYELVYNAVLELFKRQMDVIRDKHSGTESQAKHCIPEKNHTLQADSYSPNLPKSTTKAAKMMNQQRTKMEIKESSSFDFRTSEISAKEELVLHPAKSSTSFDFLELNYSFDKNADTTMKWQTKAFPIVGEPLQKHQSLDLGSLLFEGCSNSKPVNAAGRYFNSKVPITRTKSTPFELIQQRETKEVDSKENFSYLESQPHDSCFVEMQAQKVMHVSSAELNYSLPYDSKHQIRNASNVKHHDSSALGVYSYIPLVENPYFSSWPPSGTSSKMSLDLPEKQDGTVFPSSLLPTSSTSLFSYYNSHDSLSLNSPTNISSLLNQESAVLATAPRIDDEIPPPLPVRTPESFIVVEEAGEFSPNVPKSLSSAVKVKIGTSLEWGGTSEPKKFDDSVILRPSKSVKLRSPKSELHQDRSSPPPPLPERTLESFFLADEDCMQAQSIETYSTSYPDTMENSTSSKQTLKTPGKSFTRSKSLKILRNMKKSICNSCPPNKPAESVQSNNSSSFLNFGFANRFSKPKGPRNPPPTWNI
Measles CPE = protection of cells from measles virus | Measles virus-infected cells, CPE protection, absorbance | protection (pct of control), % at 4 µM | 140,000 tested, 1.5% active; in the data active means protection mostly above about 24%, no sharp cut-off; inactive means mostly below about 26%
sEH activator = activators of human soluble epoxide hydrolase. purified human sEH enzymatic activity, activator screen. 91,000 tested, 0.04% active. activation, % at 2 µM. P34913; in the data active means activation above about 37%
sEH inh = soluble epoxide hydrolase (human) inhibition; P34913; recombinant human sEH enzymatic activity assay; inhibition, % at 2 µM; 91,000 tested, 0.34% active; AID 707; in the data active means inhibition above about 80%
LYP inh 2 = inhibitors of human LYP (PTPN22) phosphatase; Q9Y2R2; recombinant LYP catalytic domain, DiFMUP fluorescence; inhibition, % at 2 µM; 96,000 tested, 0.21% active; AID 640;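 active means inhibition at 2 µM at or above a set limit, the screen mean plus 3 SD, cut at about 24% in these data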
Numbers stand for hits; 0 = inactive; - = no result given.

SMILES	PTPN22 act	Measles CPE	sEH activator	sEH inh	LYP inh 2
O=C(c1ccccc1)N1CCN(C(=O)c2ccccc2)CC1	0	38	0	0	0
O=C(NC(C(=O)N/N=C/c1ccccc1)c1n[nH]c(=O)c2ccccc12)c1ccccc1 (stereo unspecified)	0	0	0	0	26
Cc1ccc(S(=O)(=O)CC(=O)c2ccccc2)cc1	0	0	0	0	0
CCOc1cc(C(=O)OCC(=O)Nc2c(C)cccc2C)ccc1OCC(=O)N1CCOCC1	-	33	-	-	-
CCOC(=O)c1c(NC(=O)Cc2cccs2)sc2c1CCCC2	0	0	0	0	0
O=C(Cc1ccccc1)NC(NCCc1ccccc1)C(Cl)(Cl)Cl (stereo unspecified)	0	0	0	0	0
CCCN1C(=O)c2ccc(C(=O)Nc3nccs3)cc2C1=O	0	0	0	0	0
CCc1cccc2c(C(=O)COC(=O)c3ccccc3)c[nH]c12	-	28	-	-	-
CC1(C)CC(CCNC(=O)c2ccc(-n3cnnn3)cc2)CC(C)(C)N1	0	30	0	0	0
CC1CCCC(NC(=O)Nc2cccs2)C1C (stereo unspecified)	0	0	0	80	0
O=C1CN(C(=O)COC(=O)CCSc2ccccc2Cl)c2ccccc2N1	0	27	0	0	0
Cc1c(NS(C)(=O)=O)c(=O)n(-c2ccccc2)n1C	-	55.0	-	-	-
COc1ccc(N2CCN(c3c(S(=O)(=O)c4ccccc4)cnc4ccc(OC)cc34)CC2)cc1	-	23	-	-	-
CCOC(=O)C1=C(C)N(CCCC(=O)O)C(=O)NC1c1ccccc1OS(=O)(=O)c1ccc(C)cc1 (stereo unspecified)	-	0	-	-	-
O=C(COc1ccccc1)NC1=NCCS1	0	78	0	0	0
CC(C)(C)c1cc(NCCCn2ccnc2)n2ncc(-c3ccc(Cl)cc3)c2n1	0	0	0	0	38
O=C(CSc1nc(O)cc(=O)[nH]1)N1CCCc2ccccc21	0	47.6	0	0	0
O=C(C1CCCN(S(=O)(=O)c2ccc(F)cc2)C1)N(Cc1cccs1)C1CC1 (stereo unspecified)	-	49	-	-	-
COc1ccc(CCNC(=O)COC(=O)c2ccco2)cc1OC	0	39	0	0	0
COCCN1C(=O)c2ccc(C(=O)Nc3nccs3)cc2C1=O	0	29.6	0	0	0
CC(C)NC(=O)COC(=O)c1cc(Br)ccc1Cl	-	52	-	-	-
CCNc1nc(NC(C)C)nc(NS(=O)(=O)c2ccc(N)cc2)n1	0	0	0	0	0
CCC1(C(=O)OC)NC(c2ccccc2OC)C2C(=O)N(C)C(=O)C21 (stereo unspecified)	0	0	0	0	0
CCN(CC)C(=O)Cn1cnc2c1c(=O)n(C)c(=O)n2C	0	44	0	0	0
CCc1ccc(NC(=O)c2c(Cl)nc(C)c(Cl)c2C)cc1	-	0	-	-	-
SMILES	PTPN22 act	Measles CPE	sEH activator	sEH inh	LYP inh 2
O=C(CSc1nnnn1-c1ccc(O)cc1)Nc1ccc(N2CCOCC2)c(Cl)c1	0	0	0	0	0
CC1Cc2ccccc2N1C(=O)CSc1nnc(NC(=O)Cc2cccs2)s1 (stereo unspecified)	0	0	0	0	0
Cc1noc(C)c1COC(=O)COc1ccc2c(C)cc(=O)oc2c1	0	39.3	0	0	0
CCN(CC)c1ccc2cc(C(C)=O)c(=O)oc2c1	0	43.4	0	0	0
COc1cc(NC(=O)COc2ccc(Cl)cc2)ccc1-c1cc2ccccc2oc1=O	-	0	-	-	-
CN(N)c1nc(-c2ccccc2)nnc1C(F)(F)F	0	0	0	0	0
Cc1ccc(/C=N/NC(=O)c2ccccn2)s1	-	0	-	-	-
Cc1cccc(COc2ncnc3nc[nH]c23)c1	-	0	-	-	-
O=C(C1CC1)N1CCN=C1SCc1ccccc1	-	41	-	-	-
Nc1c2c(nc3ccc(Br)cc13)N(Cc1ccccc1)CC2	-	28	-	-	-
CC(C)(C)c1ccc(C(=O)CS(=O)(=O)c2ccccc2)cc1	0	48	0	0	0
NC(=O)CC[C@@H]1NC(=O)[C@H](Cc2ccc(O)cc2)NC(=O)c2cc([N+](=O)[O-])cc(F)c2OCC[C@@H](C(N)=O)NC1=O	-	31	-	-	-
CC(OC(=O)Cc1c(F)cccc1Cl)C(=O)NCCC1=CCCCC1 (stereo unspecified)	-	0	-	-	-
COc1ccc2c(c1)C1CC(C)(NC(=O)C1C(=O)c1ccccc1)O2 (stereo unspecified)	0	0	0	0	0
Cc1nc(NCc2ccco2)c2c3c(sc2n1)CCC3	0	0	0	0	0
CS(=O)(=O)N1CCC(C(=O)Nc2ccc(Cl)c(C(F)(F)F)c2)CC1	0	0	0	0	0
O=C(O)c1ccc(/C=N/N2CCN(Cc3ccccc3)CC2)cc1	-	0	-	-	-
O=C(NCCCNCc1ccccc1)c1ccncc1	0	40	0	0	0
Cn1c(C(=O)N2CCCC(C(=O)NCc3cccs3)C2)cc2sccc21 (stereo unspecified)	0	0	0	0	0
O=C(NN1CCOCC1)c1cc(-c2cccc(Cl)c2)nc2ccccc12	0	43	0	0	0
COc1ccc(N=C(NN)c2ccc3ccccc3n2)cc1	-	0	-	-	-
CCN(CC)CCNC(=O)c1cc2c(=O)n(C)c3ccccc3c2n1C	0	41	-	-	0
COCc1cc(C)nc(Nc2ccccc2C)c1C#N	0	0	0	0	26.0
CCc1nnc(NC(=O)CCC(=O)N2CCN(C3c4ccccc4-c4ccccc43)CC2)s1	-	0	-	-	-
Cc1c(NC(=O)c2c(F)cccc2F)c(=O)n(-c2ccccc2)n1C	0	0	0	0	0
SMILES	PTPN22 act	Measles CPE	sEH activator	sEH inh	LYP inh 2
CC(C)OCCCNC(=O)c1ccc2c(c1)ncn2C1CCCC1	-	0	-	-	-
COc1ccc(CCN(CC(=O)NC2CCCC2)C(=O)CCC(=O)Nc2cc(C)on2)cc1OC	-	22	-	-	-
Cc1ccc(NS(=O)(=O)c2ccc(Cl)c(C(=O)Nc3ccccc3-c3nc4ccccc4[nH]3)c2)cc1C	-	0	-	-	-
COc1ccc(NC(=O)Cn2cccc2)cc1Cl	0	41	0	0	0
CCOC(=O)c1c(NC(=O)CSc2ncnc3ccccc23)sc(C(C)=O)c1C	-	0	-	-	-
C=CCc1cc(OC)ccc1OCCOCCC(C(=O)OCC)C(=O)OCC	-	21	-	-	-
CCn1c(C(=O)N2CCCC(C(=O)NCCc3ccc(C)cc3)C2)cc2sccc21 (stereo unspecified)	0	0	0	0	0
CCOc1ccc(NC(=S)N(CCc2c(C)[nH]c3ccccc23)Cc2ccco2)cc1	-	0	-	-	-
N#C/C(=N\Nc1cccc2ccccc12)c1nnc2n1CCCCC2	-	0	-	-	-
O=C(N/N=C\c1ccc(Cl)s1)c1cccs1	0	0	0	94	0
COc1ccc(-n2c(C)cc(/C=C3\C(=O)NN(c4ccccc4)C3=O)c2C)cc1	-	99.0	-	-	-
O=C(COc1ccc(C(F)(F)F)cc1[N+](=O)[O-])Nc1cccc(C(F)(F)F)c1	-	50.1	-	-	-
Cc1nn(C)cc1/C=N/NC(=O)Cn1nccc1C	-	0	-	-	-
COc1cc(OC)cc(-c2nnc(SCC(=O)N3CCCc4ccccc43)o2)c1	0	35.4	0	0	0
CC(=O)Nc1ccc(Nc2cc(C)nc3c(-c4ccccc4)c(C)nn23)cc1	-	93	-	-	-
